Active and inactive are the calls of the source. How the source made its calls: active means hit-call score of the fitted dose curve at least 0.9, where 1 is the maximum; inactive means score below 0.9.
Assay: APR_HepG2_StressKinase_24hr: Apredica 24-hour HepG2 Assay for Stress Kinase (AID 2282922)
Settings: HepG2 stress kinase (phospho-c-Jun) imaging, actives raise or lower the signal
Procedure: APR_HepG2_24hr is a cell-based, multiplexed-readout assay that uses HepG2, a human liver cell line, with measurements taken at 24 hours after chemical dosing in a 384-well plate.APR_HepG2_StressKinase_24hr is one of 10 assay component(s) measured or calculated from the APR_HepG2_24hr assay. It is designed to make measurements of enzyme activity, a form of enzyme reporter, as detected with fluorescence intensity signals by HCS Fluorescent Imaging technology.Data from the assay component APR_HepG2_StressKinase_24hr was analyzed into 1 assay endpoint. This assay endpoint, APR_HepG2_StressKinase_24hr, was analyzed with bidirectional fitting relative to DMSO as the negative control and baseline of activity. Using a type of enzyme reporter, measures of protein for gain or loss-of-signal activity can be used to understand the signaling at the pathway-level as they relate to the gene . Furthermore, this assay endpoint can be referred to as a primary readout, because this assay has produced multiple assay endpoints where this one serves a signaling function. To generalize the intended target to other relatable targets, this assay endpoint is annotated to the cell cycle intended target family, where the subfamily is stress response.
Cells were treated with dimethyl sulfoxide (DMSO) as a solvent control at a final concentration of 0.5% v/v or with compounds in DMSO with a resulting final DMSO concentration of 0.5% v/v. Compound treatment was done at concentrations of 0.39, 0.78, 1.56, 3.12, 6.24, 12.5, 25, 50, 100, and 200 uM in duplicate on each plate. Cells were treated with compounds for 1, 24, or 72 hr. Carbonyl […] m-chloro-phenylhydrazone (CCCP) and taxol were used as positive controls for mitochondrial function and cytoskeletal stability, respectively; DMSO served as the negative control for this experiment. Cells were fixed by the direct addition of 50 uL formaldehyde in Hank's Balanced Salt Solution (HBSS) to a final concentration of 3.7%. After incubation in the fixation medium for 30 min at room temperature (293-298 K), cells were rinsed twice with HBSS and treated with cell permeabilization buffer (16 uL of 0.5% Triton X-100) for 10 min at room temperature (293-298 K) before labeling. For mitochondrial membrane potential and mitochondrial measurements, pre-fixed cells were incubated with 50 uL of MitoTracker Red CMXRos (Invitrogen) at a concentration of 250 nM for 30 min before fixation. In the remaining cases, post-fixed cells were labeled by incubation with a multiplexed mixture of primary antibodies in HBSS for 60 min at room temperature (293-298 K) to detect immunoreactivity of c-Jun (1:500), phospho-histone H3 (1:100), phospho-histone H2A.x (1:200), p53 (1:400), alpha-tubulin (1:200) and Hoechst 33342 (2 ug/mL). Cells were labeled for multiplexed imaging on two separate plates: a) Hoechst 33342, MitoTracker Red, phospho-histone H3, and alpha-tubulin, and b) Hoechst 33342, phospho-histone H2A.x, and c-Jun. A final rinse with HBSS (50 uL) was performed before analysis. The primary and secondary antibodies for the proteins were phospho-histone H3 (rabbit anti-phospho-histone H3 and FITC-donkey anti-rabbit IgG), phospho-histone H2A.x (mouse anti-phospho-histone H2A.x and FITC-donkey anti-mouse IgG), c-Jun (rabbit anti-phospho-c-Jun and Cy3-donkey anti-rabbit IgG), p53 (sheep anti-p53 and Cy5-donkey anti-sheep IgG), alpha-tubulin (mouse anti-alpha-tubulin and Cy5-donkey anti-mouse IgG). These antibodies are available as the CellCiphr HepG2 assay kit (Millipore).Digital images of each well were captured using a Cellomics ArrayScan VTI (Thermo Scientific Cellomics) (0.8 NA objective, 0.63x optical coupler, and XF-93 filter set) at 20x magnification. The images were acquired using the autofocus feature of the ArrayScan instrument, which entails the following steps. First, the camera focuses on channel 1 (Hoechst 33342), where nuclei are identified. Second, a Z offset of 1 um is used for capturing mitochondria (MitoTracker Red). […]

Structure (SMILES)	outcome	AC50
CCOP(=S)(OCC)Oc1ccc2c(C)c(Cl)c(=O)oc2c1	inactive	
CCOP(=S)(OCC)OC(Cl)C(Cl)(Cl)Cl (stereo not given)	inactive	
COP(=O)(OC)OC(Br)C(Cl)(Cl)Br (stereo not given)		32.5 µM (active)
CC(C)[C@H](C(=O)O[C@H](C#N)c1cccc(Oc2ccccc2)c1)c1ccc(Cl)cc1	inactive	
Cc1nn(-c2cc(NS(C)(=O)=O)c(Cl)cc2Cl)c(=O)n1C(F)F	inactive	
CCOC(=O)CC(SP(=O)(OC)OC)C(=O)OCC (stereo not given)	inactive	
CON=C(C(=O)OC)c1ccccc1CON=C(C)c1cccc(C(F)(F)F)c1	inactive	
CC[C@H](C)[C@H]1O[C@]2(C=C[C@@H]1C)C[C@@H]1C[C@@H](C/C=C(\C)[C@@H](O[C@H]3C[C@H](OC)[C@@H](O[C@H]4C[C@H](OC)[C@@H](NC)[C@H](C)O4)[C@H](C)O3)[C@@H](C)/C=C/C=C3\CO[C@@H]4[C@H](O)C(C)=C[C@@H](C(=O)O1)[C@]34O)O2	inactive	
FC(F)C(F)(F)OCC(Cn1cncn1)c1ccc(Cl)cc1Cl (stereo not given)	inactive	
COP(=O)(NC(C)=O)SC (stereo not given)	inactive	
CCC(CC)Nc1c([N+](=O)[O-])cc(C)c(C)c1[N+](=O)[O-]	inactive	
CCNc1nc(Cl)nc(NC(C)(C)C#N)n1	inactive	
CCCOCC(=Nc1ccc(Cl)cc1C(F)(F)F)n1ccnc1	inactive	
Cc1ccn2nc(S(=O)(=O)Nc3c(F)cccc3F)nc2n1	inactive	
CN(C)[C@@H]1C(=O)C(C(N)=O)=C(O)[C@@]2(O)C(=O)C3=C(O)c4c(O)cccc4[C@@](C)(O)[C@H]3[C@H](O)[C@@H]12	inactive	
CN1COCN(Cc2cnc(Cl)s2)C1=N[N+](=O)[O-]	inactive	
CCOP(=O)(NC(C)C)Oc1ccc(SC)c(C)c1 (stereo not given)	inactive	
O=C(O)c1cc(Oc2ccc(C(F)(F)F)cc2Cl)ccc1[N+](=O)[O-]	inactive	
C=C(C)[C@H]1Cc2c(ccc3c2O[C@@H]2COc4cc(OC)c(OC)cc4[C@@H]2C3=O)O1	inactive	
Nc1c(Cl)cc([N+](=O)[O-])cc1Cl	inactive	

Structure (SMILES)	outcome	AC50
C#CC(C)(C)NC(=O)c1cc(Cl)cc(Cl)c1	inactive	
CC(C)=CC1C(C(=O)OCN2C(=O)C3=C(CCCC3)C2=O)C1(C)C (stereo not given)	inactive	
S=C1NCCN1	inactive	
CCOP(=O)(OCC)Oc1cc(C)nc(C(C)C)n1	inactive	
CC(=NC#N)N(C)Cc1ccc(Cl)nc1	inactive	
Nc1nc(N)nc(NC2CC2)n1	inactive	
COc1ccc(C(=CC(=O)N2CCOCC2)c2ccc(Cl)cc2)cc1OC	inactive	
CCOP(=S)(OCC)Oc1ccc([N+](=O)[O-])cc1	inactive	
CN(C)C(=O)Nc1cccc(C(F)(F)F)c1	inactive	
Cc1cc(C2CC2)nc(Nc2ccccc2)n1	inactive	
CC1(C(=O)Nc2ccc(O)c(Cl)c2Cl)CCCCC1	inactive	
CC1=NNC(=O)N(/N=C/c2cccnc2)C1	inactive	
CC(COc1ccc(Oc2ccccc2)cc1)Oc1ccccn1 (stereo not given)	inactive	
CC(C1CC1)C(O)(Cn1cncn1)c1ccc(Cl)cc1 (stereo not given)	inactive	
CNc1cnn(-c2cccc(C(F)(F)F)c2)c(=O)c1Cl	inactive	
COc1cccc(C(=O)NN(C(=O)c2cc(C)cc(C)c2)C(C)(C)C)c1C	inactive	
COP(=O)(OC)SCn1c(=O)oc2cc(Cl)cnc21	inactive	
CSC1=N[C@@](C)(c2ccccc2)C(=O)N1Nc1ccccc1	inactive	
CCCCOC(=O)c1ccccc1C(=O)O	inactive	
CCc1cnc(C2=NC(C)(C(C)C)C(=O)N2)c(C(=O)O)c1 (stereo not given)	inactive	
